Compounds with a hit are over-represented: about 7.4% of the library has one in this group of screens.
FXIa inh mix: blocks human factor XIa in pooled compound mixtures; AID 680; 62,000 compounds, 0.19% hits; purified FXIa, fluorogenic substrate; inhibition, % at 5 µM; P03951;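 also: each value is inhibition by a whole ten-compound pool holding the compound; 0% = enzyme with no mixture and 100% = wells lacking enzyme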
Target sequence (P03951 19-387 limits assumed): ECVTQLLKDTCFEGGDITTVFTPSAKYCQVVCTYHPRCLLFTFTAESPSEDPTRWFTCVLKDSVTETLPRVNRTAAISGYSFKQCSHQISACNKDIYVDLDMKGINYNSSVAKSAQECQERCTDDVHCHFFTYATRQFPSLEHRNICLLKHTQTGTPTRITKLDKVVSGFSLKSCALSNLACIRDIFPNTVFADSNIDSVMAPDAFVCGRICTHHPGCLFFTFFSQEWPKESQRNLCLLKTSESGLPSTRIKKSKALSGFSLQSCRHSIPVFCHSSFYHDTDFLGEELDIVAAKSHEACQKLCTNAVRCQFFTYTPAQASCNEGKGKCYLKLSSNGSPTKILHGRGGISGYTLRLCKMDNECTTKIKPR
Target sequence (P03951 388-625 limits assumed): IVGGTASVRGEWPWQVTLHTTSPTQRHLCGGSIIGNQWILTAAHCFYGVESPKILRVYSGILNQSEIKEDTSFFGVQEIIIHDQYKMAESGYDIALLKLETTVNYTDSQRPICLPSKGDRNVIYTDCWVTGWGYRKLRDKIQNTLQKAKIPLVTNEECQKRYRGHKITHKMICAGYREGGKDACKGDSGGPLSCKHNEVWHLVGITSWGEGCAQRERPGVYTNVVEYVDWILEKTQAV
M1 antag: blocks the rat M1 muscarinic receptor response to acetylcholine; P08482; CHO-M1 cells, Fluo-4 calcium, ACh EC80 antagonist mode; hits give low values; B-score at 10 µM; 64,000 compounds, 3.4% hits;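 active = calcium fluorescence response, raw or row-and-column corrected B-score, differing from the plate sample mean either way at a set confidence level, mostly lower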
D1 mod: D1 dopamine receptor (human) allosteric modulation; HEK293 D1, CRE-luciferase, dopamine EC30 potentiation; actives deviate in either direction; B-score at 10 µM; 58,000 compounds, 5.9% hits;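 active = luminescence count or its row- and column-corrected plate score outside the 99.7% band of the plate's sample wells, on either side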
hDAT+cocaine: modulates human dopamine transporter uptake under cocaine | 110,000 compounds, 1.3% hits | B-score at 10 µM | AID 449768 | LLC-PK1 hDAT cells, [14C]-dopamine uptake with cocaine IC80; actives deviate in either direction | Q01959;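 active = Z score or B-score, a plate-position-corrected score, falls beyond the plate's 99.7% confidence bounds, in either direction; inactive = both scores lie inside the 99.7% bounds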;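 also: scored against the spread of the other compound wells on the same plate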
M1 agonist: M1 muscarinic receptor agonism; CHO-M1 cells, Fluo-4 calcium fluorescence, agonist mode; hits give high values; AID 626; 64,000 compounds, 3% hits; B-score at 10 µM;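 active = fluorescence rise, raw or as B-score row- and column-corrected plate score, outside the 99.7% band of its plate's samples, either direction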
FXIIa inh mix: inhibitors of human coagulation factor XIIa, pooled mixtures. purified FXIIa, fluorogenic substrate. inhibition, % at 5 µM. 62,000 compounds, 0.2% hits. AID 684;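 also: 0% = enzyme without compound and 100% = no enzyme blank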
Active calls of the source: *; / = no result shown. Rule as the data show it, unless noted: active = inhibition above about 20% (passing the limit was not always enough); inactive = the rest.

SMILES | FXIa inh mix | M1 antag | D1 mod | hDAT+cocaine | M1 agonist | FXIIa inh mix
COc1ccccc1N1CCN(C/C(C)=C/c2ccccc2)CC1 | 2 | -1.2 | -3.6* | 0.99 | -1.1 | 11
C=CCSc1nc(-c2ccccc2)c2cc(Cl)ccc2n1 | / | / | / | -1.6* | / | /
C=CCSc1nc2c(c(=O)[nH]c(=O)n2C)n1CC | -8 | -1.1 | 3.4 | -1.1 | -0.0095 | 2
O=S(=O)(/N=C(/c1ccc(Cl)cc1)N1CCOCC1)c1ccc(Cl)cc1 | / | / | / | 2* | / | /
CC(C)c1ccc(OCC(=O)NC(=S)Nc2ccc3c4c(cccc24)CC3)cc1 | / | / | / | -0.6 | / | /
CCOC(=O)c1c(NC(=O)CSc2nnc(CNc3ccc(F)cc3)o2)sc(C)c1C | 7 | 0.28 | -4.5* | -0.38 | -0.35 | 24
COc1ccc(/C=C/C(=O)Nc2c(C)nn(C)c2C)cc1COc1ccc(Cl)cc1Br | / | / | / | 0.16 | / | /
Cc1nn(C(C)C(=O)N2CCc3ccccc32)c(C)c1[N+](=O)[O-] (stereo not given) | / | / | / | 0.062 | / | /
CNC(=O)c1ccccc1NC(=O)c1ccco1 | / | / | / | 0.37 | / | /
Cc1sccc1C1C(C#N)=C(N)SC(N)=C1C#N | / | 0.44 | -1.2 | / | 130* | /
COc1ccc2nc(NC(=O)c3ccoc3C)sc2c1 | 6 | 0.066 | -4.3* | 0.17 | -0.2 | 3
CCn1ncc(C2=NOC(C(=O)Nc3c(C)nn(Cc4ccc(F)cc4)c3C)C2)c1C (stereo not given) | -4 | -0.18 | -1.7 | -2.1 | -2.5* | 5
CCOC(=O)CC1C(=O)NCCN1C(=O)c1ccc(F)cc1F (stereo not given) | / | / | / | -3.4* | / | /
COc1cc2nc(N(C)CCCNC(=O)C3CCCO3)nc(N)c2cc1OC (stereo not given) | / | / | / | -0.048 | / | /
COc1cc2c(cc1OC)C(c1cccs1)NCC2 (stereo not given) | 11 | 0.45 | 0.63 | -0.32 | -0.47 | 1
CC1CN(Cc2cc(=O)[nH]c(C3CC3)n2)CC(C)O1 (stereo not given) | / | / | / | -6.8* | / | /
COc1ccccc1NC(=O)Cn1c(=O)sc2ccccc21 | / | / | / | 0.71 | / | /
CCn1cc(C(=O)N2CCCc3ccccc32)c2cc(OC)c(OC)cc2c1=O | 7 | 0.88* | 0.18 | / | -0.12 | -11
CCOc1ccc2nc(N3CCCC(C(=O)N4CCN(CC)CC4)C3)sc2c1 (stereo not given) | -3 | -0.4 | -0.79 | 0.14 | 0.31 | 11
COc1ccc(C(=O)N2CCN(C3CCC(c4ccccc4)CC3)CC2)cc1OC (stereo not given) | 10 | -0.097 | -5.1* | 0.5 | -0.47 | 0
Cc1ccccc1Nc1ncnc2c1cnn2-c1ccccc1 | 11 | -0.26 | -1.5 | 3.1* | 0.69 | 6
C(=C\c1ccccc1)/CN1CCN(c2ncnc3c2oc2ccccc23)CC1 | -17 | -0.65 | -1.6 | -1.4 | 6.9* | -14
COCCn1c(SCC(=O)Nc2ccc(S(N)(=O)=O)cc2)nc2ccccc21 | / | / | / | 0.24 | / | /
O=C(CSC1=NCCS1)N1CCN(c2ccc(Cl)cc2)CC1 | / | / | / | 2.6* | / | /
CC(=O)Oc1ccccc1C(=O)Oc1ccc(/C=N/n2cnnc2)cc1 | 3 | 0.21 | -3.3* | 1.7 | -1 | -2
SMILES | FXIa inh mix | M1 antag | D1 mod | hDAT+cocaine | M1 agonist | FXIIa inh mix
COc1ccc2c(c1)c(=O)oc1cc(OCC(=O)N3CCCC(C)C3)ccc12 (stereo not given) | -5 | -2 | 0.58 | -2.5* | 0.58 | 1
Cn1c(/C=N/c2nc3ccccc3[nH]2)nc2ccccc21 | 0 | 0.58 | 0.45 | -2.4* | -0.51 | 4
CCOc1ccc2c(c1)n(CO)c(=S)n2CO | 6 | 0.24 | 0.13 | 0.56 | 0.014 | -14
O=C(NCc1cccs1)c1nc2c(nnn2Cc2ccccc2Cl)c(=O)[nH]1 | 1 | / | / | 0.79 | / | 11
CCOC(=O)C(C)c1ccc2cc(OC)ccc2c1 (stereo not given) | / | / | / | -4.2* | / | /
CCCc1[nH]nc2c1C(c1ccc(OC)c(Cn3nnc4ccccc43)c1)C(C#N)=C(N)O2 (stereo not given) | 2 | -1.4 | 2.3 | 3.6* | 0.51 | 7
CC1CCN(CCNC(=O)c2ccc3c(=O)n(CCc4ccccc4)c(=O)[nH]c3c2)CC1 | 6 | 0.17 | -1.1 | / | -2* | 0
CCOC(=O)/C(C#N)=C1/C=CN(c2ccc(C)cc2)C=N1 | / | / | / | 0.81 | / | /
Cc1ccc(S(=O)(=O)Cc2ccc(C(=O)N3CCc4ccccc4C3)o2)cc1 | / | / | / | 1.1 | / | /
O=C(O)C1CCCN1C(=O)Oc1ccccc1 (stereo not given) | -2 | 0.074 | -2.6* | -0.24 | -0.81 | 11
COC(=O)c1ccc(CSc2nc3ccccc3[nH]2)o1 | / | / | / | -0.092 | / | /
O=C(Nc1ccc(Oc2cccc3ccccc23)cc1)c1ccco1 | / | / | / | 2.4* | / | /
Cc1cc(C)n(-c2ccc(C(=O)Nc3nnc(C)s3)cc2)n1 | / | / | / | 0.39 | / | /
CN(C)CCCOC(=O)c1ccccc1Cl | / | / | / | -0.34 | / | /
C=CCOc1c(Cl)cc(/C=N/O)cc1OC | 11 | 0.14 | 2.1 | 0.43 | 0.6 | -1
COCCn1c(Cc2ccccc2)nnc1SCC(=O)Nc1cc(C)on1 | 1 | 0.68 | / | -0.36 | -0.39 | 1
O=C(NCCCn1ccnc1)C(=O)NCC1OCCN1S(=O)(=O)c1ccc(Cl)cc1 (stereo not given) | / | / | / | -1.9 | / | /
Cc1cccc(-c2nc3ccccc3c3nncn23)c1 | 5 | 0.57 | 14* | 0.07 | -0.23 | 1
Cc1cccc(NC(=O)C2CC(O)CN2C(=O)OCc2ccccc2)c1 (stereo not given) | 1 | 0.048 | -3.9* | -0.75 | 0.37 | 9
CC(=O)OC1C(OC(C)=O)N(C(C)=O)C(=O)N1C(C)=O (stereo not given) | 9 | 1.9* | -0.62 | -0.037 | 1.7 | -1
O=C(c1ccc(Br)o1)N1CCN(c2ccccc2F)CC1 | 7 | 0 | 0.74 | -1.6 | 1 | 0
CCC(=O)Nc1nnc(SCCOC)s1 | / | / | / | 0.027 | / | /
CC(OC(=O)CCCN1C(=O)c2ccccc2C1=O)C(=O)Nc1ncc(Cl)cc1Cl (stereo not given) | 5 | -0.068 | 0.082 | 0.018 | -0.3 | 4
COc1cc(C(=O)Nc2cccc(-c3nncn3C)c2)cc(OC)c1OC | 7 | 1.2 | -0.43 | 1.4 | 0.89 | 4
C=CCN1C(=O)C2C(C(=O)NC)C3C=CC2(O3)C1C(=O)NCc1ccc(OC)cc1 (stereo not given) | 5 | 0.67 | 1.2 | -0.32 | 0.35 | 6
CCOC(=O)Cn1c(CN(Cc2ccccc2)Cc2ccccc2)nc2c1c(=O)n(C)c(=O)n2C | -1 | -0.2 | 0.045 | 3.8* | 1.6 | 10
CCOC(=O)N1CCN(CC(O)COc2ccccc2C(C)CC)CC1 (stereo not given) | -2 | -0.35 | -0.079 | 0.85 | -0.48 | 4
N#CC1(C#N)CC(C=O)=C(N)C1(C#N)CC(=O)c1ccc(F)cc1 (stereo not given) | / | / | / | -2.2* | / | /
CCOC(=O)c1c(NC(=O)c2ccco2)n(C2CCCCC2)c2nc3ccccc3nc12 | / | / | / | 0.56 | / | /
Cc1ccc(-c2nc3nc4ccccc4nc3n2Cc2ccco2)cc1 | 10 | 0.026 | -3.3 | -0.075 | -0.84 | 1

Screening data as filed in PubChem BioAssay.
